Results filed as inconclusive are left out. The source made the active and inactive calls. Calls come from the whole dose curve; as a rule, active = well fitted curve in the direction sought with a large enough effect; inconclusive = small, poorly fitted or top-dose-only effect, or another doubt; inactive = no such curve, though single readings can be large; an effect the other way counts as inactive or inconclusive.
What was measured:
[1] = qHTS of pediatric cancer cell lines to identify multiple opportunities for drug repurposing: Primary screen for SK-N-MC cells (AID 1347093); conditions: SK-N-MC viability, CellTiter-Glo luminescence, 48 h; series mostly up to 46 µM; note: potency is the fitted concentration of half-maximal effect
Procedure, shortened: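 Metabolically active cells were quantified by ATP-dependent luminescence (CellTiter-Glo, 15 min at room temperature) following 48 h treatment. Cells had been plated at 500-1,000 per well and settled for 5 h beforehand.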

[2] = qHTS of pediatric cancer cell lines to identify multiple opportunities for drug repurposing: Primary screen for BT-37 cells (AID 1347094); conditions: BT-37 viability, CellTiter-Glo luminescence, 48 h; series mostly up to 57.3 µM; note: potency is the fitted concentration of half-maximal effect
Procedure, shortened: (§1)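 Primary screen of approved and investigational compounds on cells in growth media at 37 degrees C, 5% CO2. MIPE set at 11-point and NPC set at 8-point dilutions; viability scored by ATP-based luminescence at 48 hours.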

[3] = qHTS of pediatric cancer cell lines to identify multiple opportunities for drug repurposing: Primary screen for NB-EBc1 cells (AID 1347095); conditions: NB-EBc1 neuroblastoma viability, CellTiter-Glo luminescence, 48 h; series mostly up to 46 µM; note: potency is the fitted concentration of half-maximal effect
Procedure, shortened: as §1

[4] = qHTS of pediatric cancer cell lines to identify multiple opportunities for drug repurposing: Primary screen for U-2 OS cells (AID 1347096); conditions: U-2 OS viability, CellTiter-Glo luminescence, 48 h; series mostly up to 46 µM; note: nearly all actives have a fitted effect of over 50% in size
Procedure, shortened: (§2)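 Cells (500-1,000/well) rested 5 h, then received compounds for 48 h; metabolically active cells were measured by CellTiter-Glo luminescence. Final concentrations spanned up to 46 µM (MIPE, 11-point) or 0.59 nM-46 µM (NPC, 8-point) in primary screens, 11-point in follow-ups.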

[5] = qHTS of pediatric cancer cell lines to identify multiple opportunities for drug repurposing: Primary screen for LAN-5 cells (AID 1347100); conditions: LAN-5 neuroblastoma viability, CellTiter-Glo luminescence, 48 h; series mostly up to 46 µM; note: potency is the fitted concentration of half-maximal effect
Procedure, shortened: as §2

[6] = qHTS of pediatric cancer cell lines to identify multiple opportunities for drug repurposing: Primary screen for BT-12 cells (AID 1347101); conditions: BT-12 viability, CellTiter-Glo luminescence, 48 h; series mostly up to 57.3 µM; note: nearly all actives have a fitted effect of over 25% in size; note: potency is the fitted concentration of half-maximal effect
Procedure, shortened: as §2

[7] = qHTS of pediatric cancer cell lines to identify multiple opportunities for drug repurposing: Primary screen for Rh18 cells (AID 1347102); conditions: Rh18 rhabdomyosarcoma viability, CellTiter-Glo luminescence, 48 h; series mostly up to 46 µM; note: nearly all actives have a fitted effect of over 65% in size; note: potency is the fitted concentration of half-maximal effect
Procedure, shortened: as §2

[8] = qHTS of pediatric cancer cell lines to identify multiple opportunities for drug repurposing: Primary screen for RD cells (AID 1347104); conditions: RD rhabdomyosarcoma viability, CellTiter-Glo luminescence, 48 h; series mostly up to 46 µM; note: nearly all actives have a fitted effect of over 55% in size; note: potency is the fitted concentration of half-maximal effect
Procedure, shortened: as §1

[9] = qHTS of pediatric cancer cell lines to identify multiple opportunities for drug repurposing: Primary screen for control Hh wild type fibroblast cells (AID 1347106); conditions: Hh wild-type fibroblast viability, CellTiter-Glo luminescence, 48 h; series mostly up to 46 µM; note: nearly all actives have a fitted effect of over 55% in size; note: potency is the fitted concentration of half-maximal effect
Procedure, shortened: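 Viability after 48 h compound treatment at 37C, 500-1,000 cells/well, read as ATP luminescence with CellTiter-Glo. Primary screens used 11-point (MIPE, 0.78 nM-46 µM) or 8-point (NPC, 0.59 nM-46 µM) final concentrations; follow-up screens used 11-point dilutions.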

[10] = qHTS of pediatric cancer cell lines to identify multiple opportunities for drug repurposing: Primary screen for Rh30 cells (AID 1347107); conditions: Rh30 rhabdomyosarcoma viability, CellTiter-Glo luminescence, 48 h; series mostly up to 46 µM; note: nearly all actives have a fitted effect of over 75% in size; note: potency is the fitted concentration of half-maximal effect
Procedure, shortened: as §2

[11] = qHTS of pediatric cancer cell lines to identify multiple opportunities for drug repurposing: Primary screen for Saos-2 cells (AID 1347097); conditions: Saos-2 viability, CellTiter-Glo ATP luminescence, 48 h; series mostly up to 46 µM; note: nearly all actives have a fitted effect of over 40% in size; note: potency is the fitted concentration of half-maximal effect
Procedure, shortened: as §1

[12] = qHTS of pediatric cancer cell lines to identify multiple opportunities for drug repurposing: Primary screen for NB1643 cells (AID 1347099); conditions: NB1643 neuroblastoma viability, CellTiter-Glo luminescence, 48 h; series mostly up to 46 µM; note: nearly all actives have a fitted effect of over 50% in size; note: potency is the fitted concentration of half-maximal effect
Procedure, shortened: as §1

[13] = qHTS of pediatric cancer cell lines to identify multiple opportunities for drug repurposing: Primary screen for Rh41 cells (AID 1347108); conditions: Rh41 rhabdomyosarcoma viability, CellTiter-Glo luminescence, 48 h; series mostly up to 46 µM; note: nearly all actives have a fitted effect of over 70% in size; note: potency is the fitted concentration of half-maximal effect
Procedure, shortened: as §1

[14] = qHTS of pediatric cancer cell lines to identify multiple opportunities for drug repurposing: Primary screen for OHS-50 cells (AID 1347103); conditions: OHS-50 osteosarcoma viability, CellTiter-Glo luminescence, 48 h; series mostly up to 57.3 µM; note: nearly all actives have a fitted effect of over 40% in size; note: potency is the fitted concentration of half-maximal effect
Procedure, shortened: as §2

[15] = qHTS of pediatric cancer cell lines to identify multiple opportunities for drug repurposing: Confirmatory screen for A673 cells (AID 1347110); conditions: A673 Ewing sarcoma cell viability; series mostly up to 45.9 µM; note: nearly all actives have a fitted effect of over 65% in size; note: potency is the fitted concentration of half-maximal effect
Procedure, shortened: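 A673 cells seeded at 500-1,000 cells/well, rested 5 h, then dosed; primary MIPE 11-point (0.78 nM to 46 µM), NPC (0.59 nM to 46 µM); confirmatory 11-point. CellTiter-Glo luminescence after 48 h.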

[16] = qHTS of pediatric cancer cell lines to identify multiple opportunities for drug repurposing: Confirmatory screen for SK-N-MC cells (AID 1347111); conditions: SK-N-MC cell viability; series mostly up to 45.9 µM;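 note: cells exposed to compound for 48 h before the readout; nearly all actives have a fitted effect of over 70% in size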; note: potency is the fitted concentration of half-maximal effect
Procedure, shortened: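 Seed 500-1,000 cells/well; rest 5 h at 37 degrees C. Pin-transfer compounds, 11-point titration. Incubate 48 h. Add CellTiter-Glo, 15 min RT, read luminescence.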

[17] = qHTS of pediatric cancer cell lines to identify multiple opportunities for drug repurposing: Primary screen for SK-N-SH cells (AID 1347098); conditions: SK-N-SH viability, CellTiter-Glo luminescence, 48 h; series mostly up to 57 µM; note: nearly all actives have a fitted effect of over 65% in size; note: potency is the fitted concentration of half-maximal effect
Procedure, shortened: as §2

[18] = qHTS of pediatric cancer cell lines to identify multiple opportunities for drug repurposing: Primary screen for MG 63 (6-TG R) cells (AID 1347105); conditions: MG 63 (6-TG R) viability, CellTiter-Glo, 48 h; series mostly up to 46 µM; note: nearly all actives have a fitted effect of over 50% in size; note: potency is the fitted concentration of half-maximal effect
Procedure, shortened: as §1

[19] = qHTS of pediatric cancer cell lines to identify multiple opportunities for drug repurposing: Primary screen for A673 cells (AID 1347092); conditions: A673 Ewing sarcoma viability, CellTiter-Glo ATP luminescence, 48 h; series mostly up to 46 µM; note: nearly all actives have a fitted effect of over 45% in size; note: potency is the fitted concentration of half-maximal effect
Procedure, shortened: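 A673 cells (500-1,000 cells/well in growth media) were pre-incubated 5 h at 37 degrees C, then exposed to compounds for 48 h. Viability was read as CellTiter-Glo luminescence; concentration-response curves came directly from the primary screen.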

[20] = qHTS of pediatric cancer cell lines to identify multiple opportunities for drug repurposing: Confirmatory screen for NB1643 cells (AID 1347109); conditions: NB1643 neuroblastoma cell viability; series mostly up to 45.9 µM; note: nearly all actives have a fitted effect of over 45% in size; note: potency is the fitted concentration of half-maximal effect
Procedure, shortened: as §2

Measured: Potency

C[C@@H]1CCN(C(=O)CC#N)C[C@H]1N(C)c1ncnc2[nH]ccc12
inactive: [1] | [2] | [3] | [4] | [5] | [6] | [7] | [8] | [9] | [10]

COC[C@@H](c1ccc(C(F)(F)F)cc1)N1CCN(C2(C)CCN(C(=O)c3c(C)ncnc3C)CC2)C[C@H]1C
inactive: [2] | [3] | [4] | [11] | [6] | [7] | [8] | [10] | [13]
active: [1] 3.32 µM | [12] 18.7 µM

NC(=O)c1cnc(-c2ccc(C3(N)CCC3)cc2)c(-c2ccccc2)c1
active: [1] 1.48 µM | [14] 2.73 µM
inactive: [2] | [3] | [4] | [7] | [9] | [10]

COc1ccc(-c2coc3cc(O)cc(O)c3c2=O)cc1
inactive: [2] | [3] | [4] | [5] | [7] | [8] | [9] | [10] | [13]
active: [1] 10.5 µM | [15] 0.117 µM | [16] 1.04 µM

Cc1c[nH]c(C=C2C(=O)Nc3ccccc32)c1CCC(=O)O
inactive: [1] | [2] | [4] | [6] | [8] | [13]
active: [5] 18.7 µM

O=C1NC(=O)C(=Cc2ccc3nccnc3c2)S1
active: [1] 2.29 µM | [3] 4.57 µM | [11] 8.12 µM | [12] 7.24 µM | [14] 4.21 µM | [18] 5.12 µM
inactive: [4] | [17] | [9] | [13]

CC1CCC(C(=O)N(c2cc(C#CC(C)(C)C)sc2C(=O)O)C2CCC(O)CC2)CC1 (stereo unspecified)
inactive: [19] | [4] | [5] | [6] | [9]
active: [12] 20.9 µM

CN(C)c1cc(NC(=O)CNC(C)(C)C)c(O)c2c1C[C@@H]1C[C@H]3[C@H](N(C)C)C(=O)C(C(N)=O)=C(O)[C@@]3(O)C(=O)C1=C2O
not listed: [5] | [15] | [16] | [17] | [19] | [20]
inactive: all other assays above

COc1ccc(-c2oc3c(CC=C(C)C)c(OC4O[C@H](CO)[C@@H](O)[C@H](O)[C@@H]4O)cc(O)c3c(=O)c2OC2O[C@@H](C)[C@H](O)[C@@H](O)[C@@H]2O)cc1 (stereo partly specified)
active: [1] 10.5 µM | [3] 23.5 µM | [11] 26.4 µM | [12] 20.9 µM | [5] 23.5 µM
inactive: [9]

CON=C(C(=O)N[C@@H]1C(=O)N2C(C(=O)OCOC(=O)C(C)(C)C)=C(C=Cc3scnc3C)CS[C@H]12)c1csc(N)n1
active: [1] 18.7 µM
not listed: [12] | [15] | [16] | [19] | [20]
inactive: all other assays above

COc1cc(N2CCC(N3CCN(C)CC3)CC2)ccc1Nc1ncc(Cl)c(Nc2ccccc2S(=O)(=O)C(C)C)n1
active: [1] 0.001 µM | [17] 4.82 µM | [5] 0.001 µM | [9] 29.6 µM | [10] 1.05 µM | [20] 1.04 µM | [15] 3.29 µM | [16] 0.657 µM
inactive: [2] | [4]

COc1cccc([C@@H](C)NCCCc2ccccc2Cl)c1
inactive: [2] | [4] | [11] | [5] | [7] | [8] | [10] | [13]
active: [1] 11.8 µM | [12] 20.9 µM

NC(=O)[C@@H](CCC(F)(F)F)N(Cc1ccc(-c2ncon2)cc1F)S(=O)(=O)c1ccc(Cl)cc1
active: [1] 23.5 µM | [12] 23.5 µM
inactive: [3] | [4] | [5] | [9]

CCS(=O)(=O)N1CC(CC#N)(n2cc(-c3ncnc4[nH]ccc34)cn2)C1
active: [19] 14.8 µM | [12] 11.8 µM | [5] 20.9 µM | [13] 18.7 µM
inactive: [4] | [11] | [6] | [9]

Nc1ncnc2c1ncn2[C@@H]1O[C@@H](CO)[C@H](O)[C@H]1O
not listed: [6] | [11] | [17] | [19] | [20]
inactive: all other assays above

c1cc(-c2sc(-c3ccncc3)c(-c3ccncc3)c2-c2ccncc2)ccn1
inactive: [2] | [3] | [4] | [5] | [6] | [18] | [9] | [10] | [13]
active: [1] 20.9 µM

CCCCCCCCCCCC1=C(O)C(=O)C=C(O)C1=O
active: [1] 0.0935 µM | [2] 0.0243 µM | [3] 0.469 µM | [5] 0.0166 µM | [18] 2.96 µM | [13] 4.69 µM | [16] 16.5 µM
inactive: [4] | [7] | [9] | [10] | [20]

COc1cccc(-c2cc(=O)c3ccccc3o2)c1N
active: [1] 0.662 µM | [12] 20.9 µM | [8] 13.2 µM
not listed: [11] | [14] | [15] | [16] | [17] | [18] | [19]
inactive: all other assays above

CC(=O)N(C)C1(c2ccccc2)CCN(CCC[C@]2(c3ccc(Cl)c(Cl)c3)CCCN(C(=O)c3ccccc3)C2)CC1
active: [1] 20.9 µM | [2] 30.6 µM | [11] 33.2 µM | [12] 23.5 µM | [5] 23.5 µM | [6] 27.3 µM | [7] 26.4 µM | [14] 24.3 µM | [8] 18.7 µM | [13] 18.7 µM

COc1ccc(Cc2ccc(NC(N)=O)cc2)cc1-c1cccc(Cl)c1
inactive: [3] | [4] | [11] | [6] | [7] | [8] | [18] | [9] | [10]
active: [1] 18.7 µM | [12] 16.6 µM

Cc1ccc(/C=N/NC(=O)c2ccccc2Oc2ccccc2)o1
inactive: [4] | [18] | [9]
active: [1] 16.6 µM | [3] 23.5 µM | [12] 18.7 µM

C[C@]12CCC3c4ccc(O)cc4CCC3C1CCC2=O (stereo partly specified)
inactive: [1] | [2] | [3] | [4] | [17] | [8] | [18] | [9] | [10]

CCNc1cc(NC2CCC(O)CC2)nc(Nc2ccc3c(ccn3Cc3ccccc3)c2)n1 (stereo unspecified)
active: [19] 29.6 µM
inactive: [4] | [18] | [9] | [10]

NC(=O)NN=Cc1ccc([N+](=O)[O-])o1
not listed: [5] | [6] | [12] | [14] | [15] | [16] | [19] | [20]
inactive: all other assays above

Source: PubChem BioAssay (NCATS)
